From PubChem BioAssay AID686979 (National Center for Advancing Translational Sciences (NCATS), 2013)
Values joined by “and” are separate entries in the source; they are usually repeats but may differ in a detail not shown here. Equal entries are not always repeated. The campaign covered roughly 420,000 compounds. About 50,000 (12%) were called active. About 26% were inconclusive and are not listed. This is one part of a sample in which actives are shown more often than they occur. The call rests on the fitted dose curve; in most records, active means well fitted inhibition curve with a large enough effect; inconclusive means small, poorly fitted or top-dose-only effect; inactive means flat fitted curve, though single readings scatter.

Test: qHTS for Inhibitors of human tyrosyl-DNA phosphodiesterase 1 (TDP1): qHTS in cells in presence of CPT; further: nearly all actives have a fitted effect of over 55% in size
Conditions: chicken DT40 Tdp1-/-;hTDP1 cells + 20 nM CPT, ATP luminescence, 48 h; series mostly up to 46.2 µM; activity change, negative = growth inhibition: at the top concentration
How it was run: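 Chicken DT40 Tdp1-/- cells stably complemented with human TDP1 were seeded at 400 cells/well in medium containing 20 nM camptothecin, exposed to pin-transferred compounds, and grown at 37 °C for at least 48 hr. Viability was read as ATP luminescence.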
On the % scale 0 is the no-effect control and ±100 the full control effect; potency means the concentration at half of the fitted maximal effect.

Row | Structure (SMILES) | activity change, negative = growth inhibition | Potency
1 | CCOc1ccc(CCNC(=O)COC(=O)c2ccc(C)c(S(=O)(=O)N3CCOCC3)c2)cc1OCC | -1.47% (inactive) | 
2 | CC(=O)Nc1ccc(Nc2ncnc3c2nnn3Cc2ccccc2Cl)cc1 | 17.7% (inactive) | 
3 | CCCCN(C(=O)C(CCSC)N1C(=O)c2ccccc2C1=O)c1c(N)n(CCC)c(=O)[nH]c1=O (stereo not drawn) | 13.1% (inactive) | 
4 | O=C(O)c1[nH]c2ccccc2c1C(c1cccc(O)c1)c1c(C(=O)O)[nH]c2ccccc12 | -4.46% (inactive) | 
5 | COc1cccc(NC(=O)C(C)Oc2ccccc2)c1 (stereo not drawn) | -5.7% (inactive) | 
6 | COc1ccc(NC(=O)c2ccccc2CC[N+](=O)[O-])cc1 | 2.49% (inactive) | 
7 | Cc1cc(N=Nc2ccc3ccccc3c2)ccc1O | -1.82% (inactive) | 
8 | CCC(=O)Nc1ccccc1N1CCN(S(C)(=O)=O)CC1 | -17.6% (inactive) | 
9 | C=CCO/N=C(\C)c1c(O)c(C)c(-c2ccccc2)n(-c2ccccc2)c1=O | -8.1% (inactive) | 
10 | CCN(CC)c1ccc(NC(=O)CN2C(=O)c3cccnc3Oc3ccc(Cl)cc32)c(C)c1 |  | 9.2 µM (active)
11 | CCCCOc1ccc(C(=O)NCc2ccncc2)cc1 | -27.1% (inactive) | 
12 | Cc1oc2c(C)c3oc(=O)c(CC(=O)N[C@@H](CC(C)C)C(=O)N[C@@H](Cc4ccccc4)C(=O)O)c(C)c3cc2c1C | 0.481% (inactive) | 
13 | O=C(c1ccc2c(c1)N(Cc1ccccc1F)C(=O)c1ccccc1S2(=O)=O)N1CCOCC1 | -19% (inactive) | 
14 | CCOC(=O)c1ccc(-c2ccc(/C=C(\C#N)C(=O)Nc3ccc(OCC)cc3)o2)cc1 | -5.81% (inactive) | 
15 | CCCn1c(=N)n(CC(O)COc2ccccc2OC)c2ccccc21 (stereo not drawn) |  | 11.6 µM (active)
16 | COc1ccccc1C(=O)NC(CCSC)C(=O)NNC(=O)c1ccccc1C (stereo not drawn) | 7.15% (inactive) | 
17 | Cc1c(C(=O)NCc2ccccc2)cnn1-c1ccccc1 | -16.4% (inactive) | 
18 | Cc1cc(C(=O)COc2ccc(Br)cc2F)c(C)n1C1CC1 |  | 7.31 µM (active)
19 | O=C(Nc1ccc(Cl)cc1)c1cc2nc(C3CC3)cc(C(F)(F)F)n2n1 | -14.9% (inactive) | 
20 | CCOC(=O)C1CCN(c2csc3ccc(C)cc3c2=O)CC1 | 4.08% (inactive) | 
21 | COc1ccc(CN2CCCC(C(=O)N3CCCCC3)C2)cc1 (stereo not drawn) | 0.895% (inactive) | 
22 | Cc1cccc(N2C(=O)c3ccc(C(=O)Nc4cccc(C(=O)O)c4)cc3C2=O)c1 | -4.27% (inactive) | 
23 | CCSc1nc(O)c(C(c2cccc(OC)c2)c2c(O)nc(SCC)[nH]c2=O)c(=O)[nH]1 | 13.5% (inactive) | 
24 | O=C(NCc1ccccc1)C(=O)NCC(c1ccco1)S(=O)(=O)c1ccc(Cl)cc1 (stereo not drawn) |  | 23.1 µM (active)
25 | COC(=O)c1ccc(CSc2nc3ccccc3c(=O)n2-c2cccc(OC)c2)o1 |  | 20.6 µM (active)
26 | CCCN(CCC)CCCNC(=O)Cn1cc2c(n1)-c1c(oc(C(=O)N3CCCC3)c1C)CC2 | -4.28% (inactive) | 
27 | Cc1nn2c3cc(N4CCOCC4)ccc3nc2c2ccccc12 | -24.1% (inactive) | 

Row | Structure (SMILES) | activity change, negative = growth inhibition | Potency
28 | COc1cc(NC(=O)c2cncc(-c3ccc(C#N)cc3)c2)cc(C(=O)Nc2cccc(C(F)(F)F)c2)c1 |  | 8.2 µM (active) and 16.4 µM (active)
29 | CCOC(=O)C=Cc1ccc(C(=O)OCC)[nH]1 |  | 13 µM (active)
30 | CCOc1ccc2ccccc2c1/C=N/NC(=O)c1c(C)cc(C)[nH]c1=O | 10.1% (inactive) | 
31 | CC(=O)c1nn(-c2ccccc2)c(=Nc2ccccc2)cc1C | -5.14% (inactive) | 
32 | CSc1ncc(C(=O)Nc2ccc(C)cc2C)c(C)n1 | -13.4% (inactive) | 
33 | CCN(c1ccccc1)S(=O)(=O)c1ccc(OCC(=O)N2CCCC2)cc1 | -7.32% (inactive) | 
34 | CCOc1ccccc1NC(=O)CN1CCN(S(=O)(=O)c2ccc(Br)cc2)CC1 | -28.6% (inactive) | 
35 | Fc1ccc(/C=N/n2c(COc3ccccc3)n[nH]c2=S)cc1 | 0.518% (inactive) | 
36 | COc1ccc(CCNC(=O)c2cnc(Cl)c(Cl)c2)cc1 | 5.15% (inactive) | 
37 | COCCSc1nnc(NC(=O)CCS(=O)(=O)Cc2ccccc2)s1 |  | inactive
38 | Cc1ccc(OCC(=O)Nc2ccc(OCc3cc(=O)n4c(C)csc4n3)cc2)cc1C | 2.52% (inactive) | 
39 | CC(C)=CCN1CCN(Cc2cc3ccccc3[nH]2)CC1CCO (stereo not drawn) |  | inactive
40 | Cc1ccnc(SCC(N)=O)n1 | -14.1% (inactive) | 
41 | COC(=O)Nc1nc2ccc(Sc3ccccc3)cc2[nH]1 |  | 651 nM (active) and 360 nM (active) and 517 nM (active)
42 | CCCCN(CC)C(=O)c1ccc2c(c1)OCO2 | -16.7% (inactive) | 
43 | N#C/C(=C\c1ccc(O)c(O)c1)C(=O)NCc1ccccc1 |  | 29.9 µM (active)
44 | Cc1noc(C)c1NC(=O)Nc1cccc2c1O[C@H](CN(C)C(=O)Nc1ccccc1)[C@@H](C)CN([C@H](C)CO)C2=O | -1.98% (inactive) | 
45 | CN1CCN(c2ccc(S(=O)(=O)N3CCOCC3)cc2NC(=O)CCc2ccccc2)CC1 | 0.451% (inactive) | 
46 | CN(C)CCNC(=O)c1[nH]nc2c1CCc1ccccc1-2 | 7.41% (inactive) | 
47 | S=c1[nH]nc(-c2cccnc2)n1/N=C/C(Cl)=C\c1ccccc1 |  | 20.6 µM (active)
48 | O=C(CCN1C(=O)/C(=C/c2cccs2)SC1=S)NNC(=O)c1cccc(O)c1 | 3.46% (inactive) | 
49 | O=C(Nc1ccc(OC(F)(F)F)cc1)c1ccc2c(c1)no[n+]2[O-] |  | 4.11 µM (active)
50 | O=C1NC[C@@H](Cc2ccc(O)cc2)N(CCc2cccc(F)c2)C1=O | -0.54% (inactive) | 
51 | CCOC(=O)c1ccc2[nH]c(C)c(CN3CCN(C)CC3)c(=O)c2c1 | 12.7% (inactive) | 
52 | COc1ccc(OC)c(NC(=O)/C=C/c2ccc(C)o2)c1 | -27.6% (inactive) | 
53 | C=C1C(=O)C23C(O)C1CCC2[C@]12COC3(O)C(O)C1C(C)(C)CC[C@H]2O (stereo partly drawn) |  | 3.26 µM (active)
